Source: PubChem BioAssay
Most compounds without a hit are left out; they make up all but 20% or so of the library.
Shiga toxin inh – blocks Shiga toxin action in Vero cells | Vero cells, Shiga toxin protein synthesis inhibition reporter | hit rate 9.2% among 290,000 | inhibition, % at 38.7 µM; in the data active means inhibition mostly above about 28%, no sharp cut-off; inactive means mostly below about 43%; further: 0% is about no effect
Cycloheximide cs – counter-screen for Shiga toxin inhibitors: cycloheximide protein synthesis inhibition. cell reporter, cycloheximide protein synthesis inhibition counterscreen. max response, %. hit rate 12% among 300,000; in the data active means max response mostly above about 13%, no sharp cut-off; inactive means mostly below about 14%; further: read at 38.3 µM for the half of the compounds with a filed dose; 0% is about no effect
Pf growth 48h – inhibits P. falciparum growth in the first generation, 48 h | Potency, µM (top dose mostly 28.7 µM), without a hit: top-dose activity change, negative = inhibition, usual class: inhibitors | P. falciparum luciferase growth in erythrocytes, 48 h | hit rate 5.9% among 310,000; further: potency means the concentration at half of the fitted maximal effect; on the % scale 0 is the no-effect control and ±100 the full control effect
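Luminescence readout; reporter = integrated firefly luciferase in P. falciparum. RBC culture at 2% hematocrit, 0.1% parasitemia final, 37 C/5% CO2; decreased signal taken as growth inhibition.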
Pf growth 96h – P. falciparum growth inhibition at 96 hours | P. falciparum luciferase reporter growth, 96 h | Potency, µM (top dose mostly 28.7 µM), inactives show at the highest dose activity change, negative = inhibition, actives largely listed as inhibitors | hit rate 6.9% among 320,000; further: potency means the concentration at half of the fitted maximal effect; on the % scale 0 is the no-effect control and ±100 the full control effect
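P. falciparum expressing integrated firefly luciferase, in erythrocytes at 2% hematocrit, 0.05% parasitemia, incubated with compounds 96 h at 37 C, 5% CO2. Growth inhibition read as loss of luminescence; two-generation exposure targets delayed-death apicoplast inhibitors.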
HCMV antiviral – human cytomegalovirus inhibition | HFF cells, HCMV-luciferase reporter, 72 h; hits give low values | activity change, negative = inhibition, % at 57.5 µM | hit rate 4.5% among 410,000 | AID 1259415; in the data active means activity change below about -60%; inconclusive means no clear call, values can overlap the other calls; inactive means above about -39%; further: on the % scale 0 is the no-effect control and ±100 the full control effect
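Luciferase read-out from HCMV-luciferase-infected HFFs (MOI 1 PFU/cell) 72 h post infection at 37C; compounds added after 16 h cell attachment; activity normalized between buffer-only basal and Salinomycin (10uM) inhibitor controls.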
Starred values were filed as active, the others as inactive; ? = inconclusive; · = not tested or not shown; + = active, no number; [ ] = another dose, or the depositor's remark. Unless noted, the call rests on the fitted dose curve; in most records, active means well fitted inhibition curve with a large enough effect; inconclusive means small, poorly fitted or top-dose-only effect, or another doubt; inactive means no such curve, though single readings can be large or run the other way.

SMILES	Shiga toxin inh	Cycloheximide cs	Pf growth 48h	Pf growth 96h	HCMV antiviral
COc1ccc(CCc2nnc(CCC(=O)NCCc3ncccc3C)o2)cc1	25	21*	0%	0%	-13
Cc1ccc(NC(=O)C2C(=O)N(C)c3ccccc32)cc1 (centres undefined)	42	19*	-3%	9%	70
O=C(CNc1cccc(S(=O)(=O)N2CCCCCC2)c1)Nc1cccc([N+](=O)[O-])c1	·	·	?	?	-9
N#Cc1nc(-c2ccco2)oc1N1CCN(c2ccccc2)CC1	-9	0	-22%	13%	-65*
COc1ccc(CNC(=O)Cn2nc(C)c3c(C)n(-c4ccc(C)cc4)nc3c2=O)cc1OC	-2	-1	?	?	-25
CCN(CC)CCNC(=O)CSc1nc2nc(C)c(Cc3ccccc3)c(C)n2n1	·	·	·	·	-3
CCC1SC(C)C/C(=N/NC(N)=O)C1C (centres undefined)	17	35*	10%	13%	12
COC(=O)c1ccc(NS(=O)(=O)c2cc3c4c(c2)CCN4C(=O)CC3)cc1	·	·	-16%	26%	-32
CCCOc1ccc(NC(=O)CC2C(=O)N(c3ccc(C)cc3)C(=O)N2C(C)C)cc1 (centres undefined)	·	·	·	·	20
COc1ccc(CCc2nnc(CCC(=O)NCc3cc(C(C)C)no3)o2)cc1	80*	35*	15%	?	34
CSCCC(NC=O)C(=O)NC(C)C(=O)O (centres undefined)	·	·	·	·	46
Cc1ccc(N2CCn3c2nc2c3c(=O)n(Cc3cccc(Cl)c3)c(=O)n2C)cc1C	·	·	·	·	-16
Cc1c(NC(=O)COC(=O)CCc2c[nH]c3ccccc23)c(=O)n(-c2ccccc2)n1C	1	-2	9%	-8%	-14
CCOc1ccccc1NC(=O)CN1C(=O)COc2ccccc21	7	-3	-11%	12µM*	21
CCN(C(=O)Cn1cc(C(F)(F)F)ccc1=O)c1c(N)n(Cc2ccccc2)c(=O)[nH]c1=O	-3	-4	22%	-30%	?
O=S(=O)(c1ccccc1)N1N=C(c2ccc(Cl)cc2)CC1c1ccco1 (centres undefined)	·	·	10µM*	?	-33
Cc1ccc(C)c(NC(=O)Nc2cc3c(cc2N2CCCCC2)n(C)c(=O)n3C)c1	·	·	·	·	-17
CS(=O)(=O)N(CC(=O)Nc1ccc(S(=O)(=O)N2CCOCC2)cc1)c1ccccc1Cl	10	-3	-9%	36%	9
C#CCN(C[C@@H]1[C@@H](OC(=O)NCc2ccco2)[C@@H](OC(=O)NCc2ccco2)Cn2c(=O)n(CCCCCC)c(=O)n21)S(=O)(=O)c1ccc(C)cc1	·	·	·	·	-74*
Cc1cccc(C2Nc3ccccc3C(=O)N2c2ccccc2)n1 (centres undefined)	5	5	6%	·	-12
O=C(Cc1cccs1)Nc1cc(S(=O)(=O)N2CCCCC2)ccc1Cl	·	·	?	?	-19
CCOc1ccc(NC(=O)CN(C)C(=O)CC2CCCC2)cc1OCC	·	·	?	13µM*	16
CCN1CCN(Cc2ccc(NC(=O)Nc3ccccc3OC)cc2)CC1	10*	35*	45%	-11%	33
CN(C)CCCN(C(=O)c1ccc(S(=O)(=O)N(C)C2CCCCC2)cc1)c1nc2ccc(Br)cc2s1	8	-1	13µM*	?	-29
COc1ccc(OC)c(NCCN2C(=O)c3ccccc3C2=O)c1	·	·	·	·	-11
SMILES	Shiga toxin inh	Cycloheximide cs	Pf growth 48h	Pf growth 96h	HCMV antiviral
CCOC(=O)Cn1c(=N)n(CCOc2ccc(F)cc2)c2ccccc21	-12	-1	42%	84%	-17
CCc1ccc(-c2cn3c(n2)SCC3)cc1	68*	47*	253%	37%	83
CCS(=O)(=O)N1CCC(C(=O)NCc2ccccn2)CC1	-18	-2	-9%	?	-25
Cc1ncoc1C(=O)Nc1cccc(Cl)c1	100*	63*	58%	50%	104
O=C(NCCc1ccc(Cl)cc1)C1CCC(CNc2nc(=S)[nH]c3ccccc23)CC1 (centres undefined)	-7	5	?	-1%	-82*
Cc1ccc(C(=O)N/N=C/c2c[nH]c3ccccc23)o1	74*	23*	45%	-22%	10
CCN(CC)S(=O)(=O)c1cccc(-c2cn3cc(C)ccc3n2)c1	98*	66*	33%	·	13
CN(Cc1ccccc1)C(=O)[C@H](Cc1ccc2ccccc2c1)NC(=O)[C@@H]1CCCN1C(=O)Nc1ccccc1[N+](=O)[O-]	7	13	·	·	·
CC(C)c1ccc(/C=N/Nc2cc(N3CCOCC3)nc(N3CCOCC3)n2)cc1	-7	-3	?	-8%	-38
CN(C)[C@@H]1CC[C@@]23CCCN2C(=O)CCC[C@H]3[C@H]1Cc1ccccc1	·	·	·	·	2
CCc1ccccc1N(CC(=O)N1CCCC1)S(C)(=O)=O	-10	1	-2%	10µM*	6
COc1ccc(Cn2nnc3c(C)n[nH]c(=O)c32)cc1	-3	-2	4%	?	31
CCOC(=O)c1sc(=S)n(-c2ccccc2Cl)c1SC	53	16	13µM*	2.6µM*	47
O=C(N/N=C/c1c(F)cccc1Cl)C1CC1	-4	-5	3%	23%	-6
CN1CCN(CCCNC(=O)CCN2C(=O)COc3ccccc32)CC1	12	-3	-6%	12%	?
CCOC(=O)C1=C(CN2CCN(C(=O)OCC)CC2)NC(=O)NC1c1ccc2c(c1)OCO2 (centres undefined)	11	8	?	24%	0
Cc1cc(C)c(C(=O)CSc2nc3ccccc3c(=O)[nH]2)cc1C	-2	-1	?	?	46
COc1cccc(Cn2cccc(NC(=O)Nc3cccc(C#N)c3)c2=O)c1	4	4	?	27%	-62*
COc1ccc(NC(=O)CCC(=O)OCc2ccc([N+](=O)[O-])cc2)cc1	6	-7	33%[5.75 µM]	?	33
CC(C)NCC(O)COc1ccc(COCCOC(C)C)cc1 (centres undefined)	28*	11	2%	16%	-21
O=S(=O)(NCC(c1ccc2c(c1)OCO2)N1CCN(c2ccccc2)CC1)c1ccccc1 (centres undefined)	·	·	7.4µM*	?	-6
